Compounds with a hit are over-represented: about 1.6% of the library has one in this group of screens.
KCNQ2 enhance – potentiators of rat KCNQ2 potassium channel | AID 2239, 2010 | B-score at 10 µM | actives 0.54% (n = 310,000) | CHO-K1 KCNQ2, FluxOR thallium flux fluorescence; stronger effect = higher value;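 active = fluorescence ratio B-score at least 3 SD of library B-scores, with initial fluorescence B-score within 3 of them, cut at about 5.3 in these data; same plate scores as AID 2156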;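 note: B-score of peak minus minimum over baseline fluorescence ratio after K+ and Tl+ stimulus; positive B-score means potentiation of KCNQ2 with more thallium influx and brighter signal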
Target sequence (O88943 whole entry, looked up): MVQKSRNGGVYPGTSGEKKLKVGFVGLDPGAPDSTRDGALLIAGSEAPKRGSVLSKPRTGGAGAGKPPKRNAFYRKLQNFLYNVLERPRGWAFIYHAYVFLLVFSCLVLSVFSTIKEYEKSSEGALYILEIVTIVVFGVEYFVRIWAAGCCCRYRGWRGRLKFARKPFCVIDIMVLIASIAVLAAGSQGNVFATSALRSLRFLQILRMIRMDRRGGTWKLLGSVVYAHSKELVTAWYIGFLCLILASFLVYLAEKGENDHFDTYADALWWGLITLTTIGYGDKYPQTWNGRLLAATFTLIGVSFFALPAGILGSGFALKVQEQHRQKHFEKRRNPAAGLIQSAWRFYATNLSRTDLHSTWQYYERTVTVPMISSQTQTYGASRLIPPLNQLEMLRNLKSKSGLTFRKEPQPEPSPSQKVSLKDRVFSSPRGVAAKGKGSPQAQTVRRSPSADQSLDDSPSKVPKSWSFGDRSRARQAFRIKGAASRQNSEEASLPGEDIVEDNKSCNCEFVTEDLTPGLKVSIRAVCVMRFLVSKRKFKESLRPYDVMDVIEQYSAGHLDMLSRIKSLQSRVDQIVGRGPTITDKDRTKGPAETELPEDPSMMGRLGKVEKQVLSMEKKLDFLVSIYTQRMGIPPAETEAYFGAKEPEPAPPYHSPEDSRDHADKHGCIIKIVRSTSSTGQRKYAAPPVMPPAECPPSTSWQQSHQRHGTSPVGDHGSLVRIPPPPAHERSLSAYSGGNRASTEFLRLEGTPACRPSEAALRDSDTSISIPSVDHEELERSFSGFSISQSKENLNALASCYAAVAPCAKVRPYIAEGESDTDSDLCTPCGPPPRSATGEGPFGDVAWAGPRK
KCNQ2 block – rat KCNQ2 potassium channel inhibitors, primary screen, cell-based, CHO-K1, FluxOR thallium flux, B-score. Potassium voltage-gated channel subfamily KQT member 2 (Rattus norvegicus), O88943. 20 min; stronger effect = lower value. B-score at 10 µM. actives 1.1% (n = 310,000). AID 2156, 2009;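 active = fluorescence ratio B-score at most minus 3 library SDs, with starting brightness B-score within 2 library SDs, cut at about -5.5 in these data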
Kir21 conf inh – mouse Kir2.1 channel blockers, retest, confirmation, cell-based, FluxOR thallium flux, duplicate | shares compounds with KCNQ2 enhance | Kir2.1-expressing cells, FluxOR thallium flux fluorescence; stronger effect = lower value | Tl flux remaining, % of negative control (stronger effect = lower value), % at 10 µM | actives 41% (n = 2,300) | AID 2032, 2009;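 active = Primary-screen hit whose thallium flux fell at least 3 control SD below untreated wells in both duplicates, with normal baseline fluorescence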;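 note: 0% = blank wells without stimulus and 100% = stimulated no-compound controls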
HEK293 ctr – parental HEK293 activity in Kir2.1 inhibitor counter-screen | shares compounds with KCNQ2 enhance | parental HEK293 cells, FluxOR thallium flux fluorescence; 0% = unstimulated blank wells | FluxOR signal as % of negative control (100 = no effect), % at 10 µM | actives 19% (n = 2,300) | AID 2105;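 active = dye signal at least 3 control SD above or below untreated wells in both duplicates, raw fluorescence within 3, either direction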;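 note: percent is based on the flux ratio of peak minus minimum fluorescence over baseline F0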
CHO-K1 ctr – nonspecific thallium flux increase in parental CHO-K1, confirmation, counter-screen for KCNQ2 potentiator project, cell-based, FluxOR thallium flux, duplicate; shares compounds with KCNQ2 enhance; parental CHO-K1 cells, FluxOR thallium flux fluorescence; zero = vehicle mean+3SD, 100% = vehicle-minus-blank window; activity increase over 3SD of controls, % at 10 µM; actives 43% (n = 1,200);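 active = signal rise of at least 3 SD above the untreated control mean, in both duplicate wells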;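 note: counter screen of KCNQ2 potentiator hits so any rise reflects channel-independent effects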
KCNQ1 pot spec – human KCNQ1 channel potentiation off-target, confirmation, selectivity assay for KCNQ2 potentiator project, cell-based, CHO, FluxOR thallium flux | activation over 3SD threshold, % at 10 µM | CHO KCNQ1 stable, FluxOR thallium flux fluorescence; beyond 3SD, as % of vehicle-control signal | actives 28% (n = 1,200) | shares compounds with KCNQ2 enhance;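 active = fluorescence ratio rise of at least 3 SD of vehicle wells above their mean, in both replicate wells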;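 note: 0% = vehicle mean plus 3 SD and 100% = vehicle minus unstimulated blank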
KCNQ2 pot confirm – rat KCNQ2 channel potentiators, confirmation, cell-based, CHO, FluxOR thallium flux, duplicate | actives 68% (n = 1,200) | AID 2287, 2010 | CHO-KCNQ2 cells, FluxOR thallium flux fluorescence | shares compounds with KCNQ2 enhance | potentiation, less the hit threshold, % at 10 µM;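 active = fluorescence ratio rising 3 SD or more over the vehicle control mean in both replicates, plus primary screen hit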;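 note: peak minus minimum thallium fluorescence divided by baseline after K/Tl stimulus; 0% = vehicle mean plus 3 SD and 100% = vehicle minus unstimulated blank difference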
Kir21 spec – mouse Kir2.1 channel activation off-target, confirmation, selectivity assay for KCNQ2 potentiator project, cell-based, HEK293, FluxOR thallium flux; shares compounds with KCNQ2 enhance; activity over 3SD threshold, % at 10 µM; actives 2% (n = 1,200); AID 2345, 2010; HEK293 Kir2.1, FluxOR thallium flux fluorescence;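 active = fluorescence ratio rise of at least 3 SD above the vehicle-control mean, seen in both replicates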;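 note: 0% = vehicle mean plus 3 SD and 100% = vehicle minus no-stimulus blank window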
KCNQ2 W236L MoA – potentiators of retigabine-insensitive KCNQ2 W236L, mechanism study for KCNQ2 potentiator project, cell-based, rat KCNQ2 W236L, CHO, automated patch clamp; shares compounds with KCNQ2 enhance; automated patch clamp current; current increase over 3SD of negative controls (%), stronger effect = higher value, % at 25 µM; actives 10% (n = 940); AID 2558, 2010;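 active = current increase at least 3 SD of the untreated controls above them in both duplicate recordings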
* marks the source's active call; other numbers are inactive results; i = inactive; . = no result given.

SMILES	KCNQ2 enhance	KCNQ2 block	Kir21 conf inh	HEK293 ctr	others
CN1CCC(NCCC(c2ccc(F)cc2)c2ccc(Cl)cc2)CC1 (configuration not stated)	.	i	56%*	i
CC(=O)c1ccc(NC(=O)COC(=O)CCc2ccc(S(=O)(=O)N3CCOCC3)cc2)cc1	1.8	i	.	.
COc1ccc(N2C(=O)C(F)(F)C2c2ccccc2F)cc1 (configuration not stated)	1.4	i	.	.
CSc1nsc(/C=C/Nc2ccc(F)cc2)c1C#N	0.32	i	.	.
O=S(=O)(NCc1csc(-c2cccs2)n1)c1cccc(C(F)(F)F)c1	0.03	i	42%*	i
Cc1cc(C)n(-c2nc3nonc3nc2Nc2cccc(C)c2C)n1	.	i	.	.
CC(C)c1ccc(C(C)NC(=S)NC2CCCCC2)cc1 (configuration not stated)	16*	i	i	i	CHO-K1 ctr=-3;KCNQ1 pot spec=-20;KCNQ2 pot confirm=39*;Kir21 spec=-42;KCNQ2 W236L MoA=i
O=C(c1cc(-c2ccc(Cl)cc2)nc2ccccc12)N1CCOCC1	.	i	.	.
CN1N=C(C(=O)NC2CCCc3c2cnn3-c2ccc(F)cc2F)CCC1=O (configuration not stated)	0.88	i	.	.
COc1cc(C(=O)OCCCOC(=O)c2cc(OC)c(OC)c(OC)c2)cc(OC)c1OC	1.8	i	.	.
O=c1cc(CSc2n[nH]c(=O)n2C2CC2)c2ccc(O)cc2o1	.	i	.	.
COC(=O)c1cc(=O)n(Cc2cccs2)c(=Nc2ccccc2)s1	.	i	.	.
Cc1ccc(CCNC(=O)c2cc(C)nn2-c2ccccc2)cc1	.	i	.	.
O=C(NCCN1CCOCC1)c1cnn2c(-c3ccccc3)cc(-c3ccccc3)nc12	.	i	.	.
Cc1oc2cc([N+](=O)[O-])c(O)c([N+](=O)[O-])c2c1C(=O)c1ccc(Cl)cc1	7.9*	i	i	144%*	CHO-K1 ctr=88*;KCNQ1 pot spec=-10;KCNQ2 pot confirm=14*;Kir21 spec=-34;KCNQ2 W236L MoA=10%*
CC1CCCCN1C(=O)CSc1nc2cc3c(cc2c(=O)n1Cc1ccc2c(c1)OCO2)OCO3 (configuration not stated)	.	i	.	.
CCc1cc2ccc(C)c(C)c2nc1SCC(=O)Nc1cc(C)on1	1.1	i	.	.
CCCCC(=O)Nc1ccccc1Oc1ccccc1	9*	i	.	.	CHO-K1 ctr=-10;KCNQ1 pot spec=-17;KCNQ2 pot confirm=19*;Kir21 spec=-81;KCNQ2 W236L MoA=i
CSc1nnc(N2C(=O)C(O)=C(C(=O)c3ccco3)C2c2ccc(F)cc2)s1 (configuration not stated)	.	i	.	.
O=C(NC1CCCC1)c1cccnc1N1CCCCCC1	.	i	.	.
O=C1c2ccccc2C(=O)N1CCC(c1ccc(F)cc1)c1ccco1 (configuration not stated)	.	i	.	.
CN(C)CC/C=C1/c2ccc(F)cc2Sc2ccc(Cl)cc21	-5.8	-5.8*	i	i
CCCCCCn1c(C(C)NC(=O)c2ccco2)nc2ccccc21 (configuration not stated)	-6.2	-6.2*	54%*	i
c1ccc(C(c2nnnn2Cc2ccco2)N2CCN(c3nc4ccccc4s3)CC2)cc1 (configuration not stated)	.	i	.	.
C=CCN(CC=C)C(=S)NC(=O)c1ccc(-c2ccccc2)cc1	7.3*	i	i	420%*	CHO-K1 ctr=-3;KCNQ1 pot spec=22*;KCNQ2 pot confirm=89*;Kir21 spec=-4;KCNQ2 W236L MoA=i
SMILES	KCNQ2 enhance	KCNQ2 block	Kir21 conf inh	HEK293 ctr	others
O=S1(=O)C=C(Oc2ccc(F)cc2)c2ccccc21	0.45	i	.	.
CC1=CC(C)C(CN(CCC[N+](C)(C)C)C(=O)Nc2ccccc2)C(C)C1 (configuration not stated)	1.6	i	.	.
CN(C)c1cc(N/N=C/c2ccccc2C(F)(F)F)nc(N(C)C)n1	.	i	.	.
O=C(O)CCC1(C(=O)O)OCCc2ccccc21 (configuration not stated)	.	i	.	.
COCC(C)NCc1cccc2ccccc12 (configuration not stated)	2.5	i	.	.
CCN(CCNCC(O)COc1ccccc1C(C)C)c1cccc(C)c1 (configuration not stated)	.	i	33%*	i
Cc1cc(Cl)c2oc(C(=O)N3CCN(c4cccc(C)n4)CC3)c(C)c2c1	.	i	.	.
COc1ccc(-c2csc(NC(=S)NC(=O)c3ccco3)n2)cc1Br	5.7*	i	i	i	CHO-K1 ctr=30*;KCNQ1 pot spec=22*;KCNQ2 pot confirm=-10;Kir21 spec=-31
O=C(O)COc1ccccc1Cc1ccccc1	.	i	.	.
COc1ccc(OCC(O)CNC(C)c2ccccc2)cc1 (configuration not stated)	0.41	i	.	.
O=C(NCc1ccc(Cl)cc1Cl)Nc1ccccc1	11*	i	i	i	CHO-K1 ctr=-3;KCNQ1 pot spec=4.9*;KCNQ2 pot confirm=29*;Kir21 spec=-34;KCNQ2 W236L MoA=9.9%*
COC(=O)c1cc(Cl)c(NC(=O)Cc2ccccc2)cc1OC	.	i	.	.
CCOc1cc(C)cc2oc(=O)cc(-c3ccccc3)c12	.	i	.	.
COc1ccccc1C(CCN(Cc1cccs1)C(C)=O)c1ccco1 (configuration not stated)	.	i	.	.
O=C1SCCC1NS(=O)(=O)c1ccccc1[N+](=O)[O-] (configuration not stated)	.	i	.	.
O=C(Cc1cccc2ccccc12)Nc1ccc(O)cc1C(=O)O	.	i	.	.
CCOC(=O)C1=C(COC(=O)/C=C/c2cc(Br)ccc2F)NC(=O)NC1C (configuration not stated)	0.26	i	.	.
O/N=C1/CCc2cccc3cccc1c23	1.4	i	.	.
CC(C)(C)C(=O)Cn1c(=N)n(Cc2ccccc2Cl)c2ccccc21	.	i	.	.

From PubChem BioAssay
